The record followed here is PubChem BioAssay AID652162 (Broad Institute, 2013).

Screen size: about 350,000 compounds; about 840 (0.24%) were called active. Shown is part of a subset that was picked to be rich in actives. Values without a mark were called inactive. No stated cut-off is given here; in the data, active means inhibition above about 10%; inactive means the rest.

Chain of Toxin B (Clostridioides difficile) (P18177 whole entry, looked up): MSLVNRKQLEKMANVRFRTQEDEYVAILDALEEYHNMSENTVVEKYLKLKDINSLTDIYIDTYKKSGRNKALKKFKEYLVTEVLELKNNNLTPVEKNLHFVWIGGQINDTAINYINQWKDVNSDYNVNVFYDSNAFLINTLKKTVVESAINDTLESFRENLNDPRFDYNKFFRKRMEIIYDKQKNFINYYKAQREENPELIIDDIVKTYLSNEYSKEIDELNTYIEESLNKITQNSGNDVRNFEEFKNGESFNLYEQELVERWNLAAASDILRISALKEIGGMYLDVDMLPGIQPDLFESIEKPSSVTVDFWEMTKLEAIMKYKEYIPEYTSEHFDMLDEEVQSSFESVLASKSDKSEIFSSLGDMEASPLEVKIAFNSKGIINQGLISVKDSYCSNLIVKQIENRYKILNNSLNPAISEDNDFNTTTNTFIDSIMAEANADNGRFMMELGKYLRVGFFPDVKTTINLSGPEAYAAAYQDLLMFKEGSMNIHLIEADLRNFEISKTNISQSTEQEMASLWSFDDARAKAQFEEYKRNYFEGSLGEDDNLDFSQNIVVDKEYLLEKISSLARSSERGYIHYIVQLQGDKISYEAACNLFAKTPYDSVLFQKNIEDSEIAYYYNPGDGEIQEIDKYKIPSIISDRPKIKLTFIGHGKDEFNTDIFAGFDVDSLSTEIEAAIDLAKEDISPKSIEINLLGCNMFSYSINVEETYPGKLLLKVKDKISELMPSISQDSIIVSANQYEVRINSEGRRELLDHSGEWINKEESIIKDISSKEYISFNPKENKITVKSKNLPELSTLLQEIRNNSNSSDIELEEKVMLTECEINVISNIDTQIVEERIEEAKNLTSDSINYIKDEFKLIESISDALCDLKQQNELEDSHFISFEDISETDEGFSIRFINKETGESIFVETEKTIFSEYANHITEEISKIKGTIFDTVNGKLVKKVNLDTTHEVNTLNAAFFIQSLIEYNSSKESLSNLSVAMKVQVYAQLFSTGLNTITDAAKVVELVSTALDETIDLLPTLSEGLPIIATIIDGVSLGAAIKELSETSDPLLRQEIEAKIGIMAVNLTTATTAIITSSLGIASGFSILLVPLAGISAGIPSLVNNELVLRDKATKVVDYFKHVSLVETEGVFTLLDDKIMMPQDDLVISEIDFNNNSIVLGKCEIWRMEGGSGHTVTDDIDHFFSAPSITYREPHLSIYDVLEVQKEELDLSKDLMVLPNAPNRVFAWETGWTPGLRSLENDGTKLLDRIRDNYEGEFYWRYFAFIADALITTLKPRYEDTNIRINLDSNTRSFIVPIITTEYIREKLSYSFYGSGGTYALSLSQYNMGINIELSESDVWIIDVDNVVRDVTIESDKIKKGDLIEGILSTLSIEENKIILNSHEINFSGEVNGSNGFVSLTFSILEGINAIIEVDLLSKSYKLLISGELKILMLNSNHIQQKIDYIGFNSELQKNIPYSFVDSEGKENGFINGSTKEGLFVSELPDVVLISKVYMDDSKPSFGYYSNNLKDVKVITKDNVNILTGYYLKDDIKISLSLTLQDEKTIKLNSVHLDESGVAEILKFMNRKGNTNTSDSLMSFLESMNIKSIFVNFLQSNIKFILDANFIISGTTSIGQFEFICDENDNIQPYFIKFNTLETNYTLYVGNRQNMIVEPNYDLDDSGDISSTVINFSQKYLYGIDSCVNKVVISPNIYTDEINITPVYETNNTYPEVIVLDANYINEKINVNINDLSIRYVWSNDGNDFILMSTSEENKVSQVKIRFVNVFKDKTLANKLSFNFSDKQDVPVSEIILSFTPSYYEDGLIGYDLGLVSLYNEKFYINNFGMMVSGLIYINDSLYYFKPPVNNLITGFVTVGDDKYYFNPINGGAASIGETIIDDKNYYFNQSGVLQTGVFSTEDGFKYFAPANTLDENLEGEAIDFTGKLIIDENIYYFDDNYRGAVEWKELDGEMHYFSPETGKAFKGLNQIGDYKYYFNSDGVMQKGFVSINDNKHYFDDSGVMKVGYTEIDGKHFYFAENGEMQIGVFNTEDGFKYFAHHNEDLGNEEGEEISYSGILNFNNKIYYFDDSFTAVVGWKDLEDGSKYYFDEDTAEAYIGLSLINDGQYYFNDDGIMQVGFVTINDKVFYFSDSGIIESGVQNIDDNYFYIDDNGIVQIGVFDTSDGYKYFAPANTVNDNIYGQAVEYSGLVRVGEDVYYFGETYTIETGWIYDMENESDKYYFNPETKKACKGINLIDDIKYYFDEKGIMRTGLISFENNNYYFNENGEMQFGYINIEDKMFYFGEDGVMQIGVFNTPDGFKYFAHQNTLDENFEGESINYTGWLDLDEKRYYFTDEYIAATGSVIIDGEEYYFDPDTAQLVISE

This test addresses Toxin B (Clostridioides difficile) (UniProt P18177). The experiment in a line: TcdB glycohydrolase inhibitors, primary screen, biochemical, single point, plate reader (AID 652162). Conditions: TcdB glycohydrolase enzymatic assay, at 9.99 µM, active compounds read high.
For `COc1ccc(S(=O)(=O)Nc2ccc3c(c2)C(=O)N([C@H](C)CO)C[C@@H](C)[C@H](CN(C)C(=O)c2ccncc2)OCCCC[C@@H](C)O3)cc1`, the inhibition (commonly the change of the read-out against control, counted positive when it falls) was 1.52%. The result for `CC(C)NC(=O)N1[C@H](CO)[C@H](c2ccccc2)C12CN(C(=O)Cc1ccccc1)C2` reads -9.73%. The result for `COC1=C/C(=C/c2c(N)n3nc(CC(=O)N4CCOCC4)sc3nc2=O)C=CC1=O` reads 11.3% (active); that for `Cc1cc(C(=O)Nc2ccc3c(c2)C(=O)N(C)[C@H]2CC[C@H](CC(=O)NCC(F)(F)F)O[C@@H]2CO3)no1`, -0.366%; that for `COCC(=O)N(C)C[C@@H]1Oc2ncc(-c3ccccc3OC)cc2C(=O)N([C@@H](C)CO)C[C@@H]1C`, -11.6%.

On to `COCC(=O)Nc1ccc2c(c1)C(=O)N(C)C[C@H](OC)[C@@H](C)CN(C(=O)c1cnccn1)[C@H](C)CO2`, for which the inhibition is 0.644%.

Regarding `C[C@@H]1CN([C@H](C)CO)C(=O)c2cccc(NS(=O)(=O)c3ccc(F)cc3)c2O[C@@H]1CN(C)C(=O)Nc1ccc(C(F)(F)F)cc1`, the inhibition is 0.036%. Take `O=C(C1CCOCC1)N1CC2(C1)[C@H](c1ccccc1)[C@H](CO)N2Cc1ccc(Cl)cc1`: the inhibition was -0.452%. The result for `Nc1ccccc1-c1nc2ccncc2[nH]1` reads 12.2% (active); that for `O=C(NCC[C@H]1CC[C@@H](NS(=O)(=O)c2cccc(Cl)c2)[C@@H](CO)O1)c1cnccn1`, -2.69%. The result for `C[C@@H]1CN([C@H](C)CO)C(=O)c2cc(C#CC3(O)CCCC3)cnc2O[C@H]1CN(C)Cc1ccncc1` reads 0.916%; that for `Cc1ccc(C)c(OCC(=O)NNC(=O)C2CCC2)c1`, 1.49%; that for `CCOC(=O)c1ccc(NC(=S)N2CCCC2)cc1`, 1.01%. For `Cc1ccc(-c2ccc(=O)n(Cc3ccc(F)cc3Cl)n2)cc1`, the inhibition was 0.329%.

Consider `Cc1cccn2c(CNCC(C)Oc3cccnc3)c(C(=O)N3CCOCC3)nc12` (stereo unspecified), for which the inhibition was -0.924%. On to `CN(C)C(=O)c1ccc(-c2ccc([C@H]3[C@H](CO)N4CCCCN(S(C)(=O)=O)C[C@@H]34)cc2)cc1`, for which the inhibition was -1.71%.

Regarding `O=C(C[C@@H]1C[C@@H]2c3cc(NS(=O)(=O)c4ccc(F)cc4)ccc3O[C@@H]2[C@H](CO)O1)NCc1cc(F)ccc1F`, the inhibition is -0.254%. The result for `C[C@@H]1CN([C@H](C)CO)C(=O)c2cc(NC(=O)Nc3cccc4ccccc34)ccc2O[C@H]1CN(C)C(=O)Nc1ccccc1` reads -0.695%; that for `Nc1nnn(CC(=O)N/N=C/c2ccc(O)cc2)n1`, 13.2% (active); that for `Cc1cccc(S(=O)(=O)N2CCCCN3[C@@H](CO)[C@H](c4ccc(-c5cccnc5)cc4)[C@@H]3C2)c1`, 0.453%.

For `COc1ccc(S(=O)(=O)N(C)C[C@@H]2Oc3ccc(NC(=O)C4CC4)cc3CC(=O)N([C@@H](C)CO)C[C@@H]2C)cc1`, the inhibition was 0.342%. The result for `CC1CCN(C(=O)/C(=C\c2ccccc2)NC(=O)c2ccccc2)CC1` reads 0.574%; that for `CN1C(=O)c2cc(NC(=O)Nc3ccccc3F)ccc2OC[C@H]2O[C@H](CC(=O)NCc3ccc(-c4ccccc4)cc3)CC[C@H]21`, -0.392%. The result for `Cc1ccc(S(=O)(=O)N(C)C[C@@H]2OCCCC[C@@H](C)Oc3ccc(NC(=O)Nc4ccc(C(F)(F)F)cc4)cc3C(=O)N([C@@H](C)CO)C[C@@H]2C)cc1` reads -1.2%; that for `O=C(N[C@H]1C=C[C@@H](CC(=O)N2CCc3ccccc3C2)O[C@@H]1CO)C1CCOCC1`, 1.24%. The result for `C[C@H](CO)N1C[C@H](C)[C@@H](CN(C)Cc2ccc(C(F)(F)F)cc2)Oc2ccc(NC(=O)CCC(F)(F)F)cc2C1=O` reads 0.866%; that for `COCC(=O)Nc1ccc2c(c1)[C@H]1C[C@H](CC(=O)NCc3ccc(OC)cc3)O[C@@H](CO)[C@H]1O2`, 1.91%.

`Cc1noc(C)c1NC(=O)N(C)C[C@@H]1OCCCC[C@H](C)Oc2ccc(NC(=O)NC3CCCCC3)cc2C(=O)N([C@H](C)CO)C[C@@H]1C`: the inhibition is 0.987%. Consider `COc1cccc2cc(C(=O)NCc3ccc(C)cc3)c(=N)oc12`, for which the inhibition is 0.357%.

Regarding `COc1ccccc1S(=O)(=O)N1CC[C@@H]2[C@H]1c1cc(-c3ccccc3)ccc1N[C@@H]2CO`, the inhibition was -0.443%. As for `O=C(COC(=O)c1cccc(Cl)c1)Nc1ccc2[nH]c(=O)[nH]c2c1`, the inhibition was -0.403%. The result for `CCOc1ccc(C(CC(=O)O)NC(=O)C23CC4CC(CC(C4)C2)C3)cc1OC` (stereo unspecified) reads 12.9% (active).

On to `C[C@H]1CN([C@@H](C)CO)S(=O)(=O)c2ccc(-c3ccccc3F)cc2O[C@H]1CN(C)C(=O)C1CC1`, for which the inhibition is -0.346%. The result for `CC(C)NC(=O)N1C[C@@H]2[C@H](c3ccccc31)[C@@H](CO)N2Cc1ccc(Cl)cc1` reads -0.718%; that for `COC(=O)[C@@H]1[C@@H](CO)[C@@H]2Cn3c(ccc(-c4ccc(OC)cc4)c3=O)[C@@H]2N1C`, -0.952%. The result for `Cc1ccccc1S(=O)(=O)NCC[C@@H]1CC[C@H](NC(=O)C2CCCCC2)[C@@H](CO)O1` reads 0.652%; that for `COc1cccc(OC)c1C(=O)NC(=S)NCc1ccco1`, 1.13%.

As for `C[C@@H]1CN([C@H](C)CO)C(=O)c2cc(-c3ccc(C(=O)N(C)C)cc3)cnc2O[C@H]1CN(C)C(=O)C1CC1`, the inhibition was 1.01%. On to `COC(=O)C[C@H]1CC[C@H]2[C@@H](COc3ccc(NC(=O)C4CC4)cc3C(=O)N2C)O1`, for which the inhibition is 0.647%. The result for `CN(c1ccc(O)cc1)c1nc(-c2cccnc2)cs1` reads 14.9% (active); that for `COc1ccc(S(=O)(=O)Nc2ccc3c(c2)C(=O)N([C@@H](C)CO)C[C@@H](C)[C@H](CN(C)S(=O)(=O)c2cccs2)O3)cc1`, 0.284%; that for `COc1ccc(NC(=O)N(C)C[C@H]2Oc3cc(-c4ccncc4)ccc3S(=O)(=O)N([C@@H](C)CO)C[C@H]2C)cc1`, 0.138%.

Regarding `CC(=O)N(C)C[C@@H]1Oc2cc(-c3cncnc3)ccc2S(=O)(=O)N([C@@H](C)CO)C[C@H]1C`, the inhibition was -0.296%. The result for `COc1cccc2cc(/C(C)=N/NC(=O)c3ccco3)oc12` reads 14% (active); that for `C/C=C/c1ccc([C@@H]2[C@@H](CO)N(C(=O)c3ccccc3)C23CN(C(C)=O)C3)cc1`, 1.41%. The result for `CC(=O)C1=CCC(c2ccccc2)N(S(=O)(=O)c2ccc(C)cc2)C1` (stereo unspecified) reads 13.2% (active); that for `C[C@H](CO)N1C[C@H](C)[C@H](CN(C)S(=O)(=O)c2cccc(F)c2)Oc2ncc(/C=C/c3ccccc3)cc2C1=O`, 0.994%. The result for `C[C@H](CO)N1C[C@H](C)[C@H](CN(C)S(=O)(=O)c2ccccc2C#N)OCc2cn(nn2)CCCC1=O` reads -0.086%; that for `CC(C)NC(=O)N(C)C[C@@H]1Oc2ccc(NS(=O)(=O)c3ccccc3)cc2C(=O)N([C@@H](C)CO)C[C@H]1C`, 1%. For the compound `CCC1(CC)C(=O)C2=C3C1[C@H](C(=O)OC)C=C(C(=O)OC)C[C@H]3[C@H]1C(=O)N(Cc3ccccc3)C(=O)[C@H]1[C@H]2C` (stereo partly specified), the inhibition was 0.94%. The result for `COCC#Cc1cnc2c(c1)C(=O)N([C@@H](C)CO)C[C@@H](C)[C@@H](CN(C)S(=O)(=O)c1cccc(OC)c1)O2` reads 0.452%. Turning to `Cn1cnc(CCNC(=O)C[C@H]2CC[C@@H]3[C@H](COC[C@H](O)CN3C(=O)C3CC3)O2)c1`, the inhibition is -0.073%. The result for `COc1ccc(CN(C)C[C@H]2OCCCC[C@H](C)Oc3ccc(NC(=O)NC4CCCCC4)cc3C(=O)N([C@@H](C)CO)C[C@@H]2C)cc1` reads 0.374%; that for `CN1CCN(/N=C/c2c[nH]c3ccccc23)CC1`, 12.7% (active); that for `O=C(Nc1cnccn1)c1cccnc1`, 1.15%. The result for `O=C(Nc1ccc(F)cc1)N[C@H]1CC[C@H](CCn2cc(-c3ccc(F)cc3)nn2)O[C@@H]1CO` reads -2.54%. The result for `COCC(=O)N1C[C@H]2[C@@H](c3ccccc31)[C@@H](CO)N2C(=O)NC(C)C` reads -0.399%. As for `Cc1cccn2c(CN(C)C3CCCc4ccccc43)c(C(=O)N3CCOCC3)nc12` (stereo unspecified), the inhibition is 11% (active). The result for `N#C[C@@H]1[C@H](c2ccccc2-c2cccc(F)c2)[C@@H](CO)N1C(=O)CN1CCOCC1` reads -0.655%. The result for `CNC(=O)C[C@@H]1CC[C@@H]2[C@H](COC[C@H](O)CN2Cc2ccc(C(F)(F)F)cc2)O1` reads -1.26%; that for `S=C(NCc1ccco1)Nc1ccc2c(c1)OCCO2`, -0.084%. The result for `COc1ccccc1-n1c(SCC(=O)O)nc2sc3c(c2c1=O)CCC3` reads -0.511%.

`CO[C@H]1CN(C)C(=O)c2cc(NS(=O)(=O)CC(F)(F)F)ccc2OC[C@H](C)N(C(=O)c2ccc3c(c2)OCO3)C[C@H]1C`: the inhibition is 0.021%. The result for `O=C(C[C@H]1C[C@H]2c3cc(NC(=O)c4ccc5c(c4)OCO5)ccc3O[C@H]2[C@@H](CO)O1)NCc1cccc(F)c1` reads 15.2% (active). Regarding `O=C(NNC(=O)c1csc(-c2cccnc2)n1)Nc1ccc(Cl)cc1`, the inhibition was 0.087%. For the compound `O=C(C[C@@H]1CC[C@H](NC(=O)Cc2ccccn2)[C@H](CO)O1)NCCc1ccncc1`, the inhibition was -1.24%.

For the compound `N#C[C@H]1[C@@H](c2ccccc2C2=CCCCC2)[C@H](CO)N1C(=O)c1ccccn1`, the inhibition was -7.67%. The result for `C[C@@H]1CN([C@H](C)CO)C(=O)c2cc(NS(=O)(=O)c3ccc(Cl)cc3)ccc2O[C@@H](C)CCCCO[C@H]1CN(C)Cc1ccccc1` reads -0.656%; that for `CCCC#Cc1ccc([C@@H]2[C@@H](CO)N3C(=O)CN(C(=O)Nc4cccc(F)c4)C[C@H]23)cc1`, 0.796%. The result for `C[C@H](CO)N1C[C@H](C)[C@H](CN(C)S(=O)(=O)c2cccs2)Oc2ccc(NC(=O)Nc3ccccc3)cc2C1=O` reads -11.1%; that for `O=C(C[n+]1ccccc1)N/N=C/c1ccc(O)cc1`, 11.1% (active).
